Assay outcomes from PubChem.
Rows were chosen to be rich in hits. Some 8.9% of all compounds tested hit in one or more screens of this group.
KB-V1 MDR tox – KB-V1 MDR subline cytotoxicity; KB-V1 MDR cells viability, CellTiter-Glo, 72 h; Potency, µM (titrated, usually from 46.1 µM), most hits filed as cytotoxic; hit rate 3.4% among 400,000; further: nearly all actives have a fitted effect of over 60% in size
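qHTS viability screen in drug-selected KB-V1 MDR cells: 72 h compound treatment at 37 degrees C, ATP luminescence end point.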
DRD3 antagonist – blocks the human D3 dopamine receptor; hit rate 2.5% among 360,000; P35462; D3R cells, DiscoveRx beta-arrestin luminescence, antagonist mode; stronger effect = lower value; max response, negative = inhibition, %; in the data active means max response below about -50%; inconclusive means no clear call, values can overlap the other calls
Target sequence (P35462 whole entry, looked up): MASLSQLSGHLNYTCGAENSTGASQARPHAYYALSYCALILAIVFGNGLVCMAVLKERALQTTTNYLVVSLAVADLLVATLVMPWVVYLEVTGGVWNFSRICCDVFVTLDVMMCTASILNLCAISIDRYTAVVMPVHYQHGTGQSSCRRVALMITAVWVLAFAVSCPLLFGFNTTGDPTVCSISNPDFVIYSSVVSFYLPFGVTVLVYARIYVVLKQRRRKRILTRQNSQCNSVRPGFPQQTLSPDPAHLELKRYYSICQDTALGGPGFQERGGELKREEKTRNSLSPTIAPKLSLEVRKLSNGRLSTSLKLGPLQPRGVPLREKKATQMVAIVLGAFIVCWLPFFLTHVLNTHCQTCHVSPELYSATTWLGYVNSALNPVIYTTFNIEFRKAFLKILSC
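Cells expressing the human receptor were seeded at 1500 cells/well, incubated overnight at 37 degrees C in 5% CO2, then exposed to library compounds with dopamine controls for 90 minutes at 37 degrees C before luminescent detection.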
D3 ag – D3 dopamine receptor (human) agonism; P35462; D3R DiscoveRx beta-arrestin cells, luminescence, 90 min; max activation, %; hit rate 0.58% among 410,000; in the data active means max activation above about 30%
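Agonist-mode cell screen: cells plated at 1500/well and incubated overnight at 37 °C, then exposed to library compounds for 90 min at 37 °C. Detection reagent was added for 30–60 min at room temperature, and luminescence was read.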
MCF10A rerep – induces DNA re-replication in MCF 10a normal breast cells | hit rate 2.9% among 350,000 | MCF 10A DNA re-replication, Hoechst nuclear intensity, 48 h | AID 624296 | Potency, µM (top dose mostly 46.1 µM), most hits filed as activators; further: nearly all actives have a fitted effect of over 50% in size
KB-3-1 tox – kills parental KB-3-1 adenocarcinoma cells; KB-3-1 viability, CellTiter-Glo ATP luminescence, 72 h; Potency, µM (top dose mostly 46.1 µM), hits mostly cytotoxic; hit rate 1.4% among 400,000; AID 1347075; further: nearly all actives have a fitted effect of over 60% in size
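KB-3-1 cells, DMEM (no phenol red) + 10% FBS; compound by pin transfer, 72 h, 37 °C. Readout: CellTiter-Glo luminescence after 10 min. Data normalized, curve-fitted.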
SW480 rerep – inducers of DNA re-replication in SW480 colon cancer cells; SW480 DNA re-replication, Hoechst DNA content imaging, 48 h; Potency, µM (top dose mostly 46.1 µM), actives largely listed as activators; hit rate 1.8% among 340,000; AID 624297; further: nearly all actives have a fitted effect of over 55% in size
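DNA re-replication was detected as more nuclei of elevated Hoechst intensity after 48 hr exposure to compound (23 nL pinned per well of 250 cells).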
Each line names hits and unclear results; the compound was inactive in the other large screens. Unless noted, the call rests on the fitted dose curve; in most records, active means well fitted curve in the direction sought with a large enough effect; inconclusive means small, poorly fitted or top-dose-only effect, or another doubt; inactive means no such curve, though single readings can be large; an effect the other way counts as inactive or inconclusive.

COc1ccc(CN(C(=S)Nc2ccccc2)C2CC(=O)N(c3ccc(Cl)cc3)C2=O)cc1 (configuration not stated)	MCF10A rerep inconclusive, KB-3-1 tox inconclusive
COc1ccc(Cl)cc1NC(=O)CCCn1c(C)c2cnn(-c3ccccc3)c(=O)c2c1C	D3 ag 41.6 (no result: DRD3 antagonist, MCF10A rerep, SW480 rerep)
COc1ccc(C(C(=O)NC2CCCCC2)N(C(=O)CCl)c2cccc(Cl)c2)cc1 (configuration not stated)	KB-V1 MDR tox 16µM, MCF10A rerep 21µM, KB-3-1 tox 18µM, SW480 rerep inconclusive
CCCCOc1ccc(OCCSc2nc3ccccc3n2CC(=O)O)cc1	none
CSc1ccc(CN2C(=O)C(C)ON=C2c2ccccc2F)cc1 (configuration not stated)	none (no result: MCF10A rerep, SW480 rerep)
C=CCCN(C(CC(C)C)C(=O)OC)S(=O)(=O)c1ccccc1Br (configuration not stated)	MCF10A rerep inconclusive
NNc1nccc(Nc2ccccc2C(=O)O)n1	none
O=C1COc2ccc(C(=O)COC(=O)c3ccccc3F)cc2N1	DRD3 antagonist -50.8
Cc1ccc(NC(=O)C2CC(=O)Nc3nc4ccccc4n32)c(C)c1 (configuration not stated)	SW480 rerep 18.4µM
COc1ccc(CCNC(=O)Cn2cc(S(=O)(=O)Cc3cccc(Cl)c3)c3ccccc32)cc1OC	none (no result: DRD3 antagonist, MCF10A rerep, SW480 rerep)
CCOc1ccc(C(=O)Nc2cccc(OCc3cc(=O)n4cc(C)sc4n3)c2)cc1	none (no result: DRD3 antagonist, MCF10A rerep, SW480 rerep)
CCOC(=O)CC(=O)CSc1nc2c(cc1C#N)CCC2	MCF10A rerep 4.61µM, SW480 rerep inconclusive
Cc1ccc(-c2c(C)n3c4c(=O)n(C)c(=O)n(C)c4nc3n2CCCO)cc1	KB-V1 MDR tox 6.5µM, D3 ag 37, KB-3-1 tox inconclusive (no result: DRD3 antagonist, MCF10A rerep, SW480 rerep)
COc1ccc(-n2c(-c3ccc(Br)cc3)c[n+]3c2CCCCC3)cc1	KB-3-1 tox 3.7µM
COc1ccc(CNC(=O)c2cccc(-n3cnc4cccnc43)c2C)cc1	none (no result: DRD3 antagonist, MCF10A rerep, SW480 rerep)
COc1cccc(NC(=O)C(=O)N/N=C/c2cc(C)n(-c3ccc(Cl)c(Cl)c3)c2C)c1	DRD3 antagonist -93.6
C[C@H](NC(=O)c1[nH]cnc1C(=O)Nc1ccc(CNC(=O)OC(C)(C)C)cc1)C(=O)OC(C)(C)C	D3 ag 39.2, MCF10A rerep inconclusive, KB-3-1 tox inconclusive, SW480 rerep inconclusive
COc1ccc(NC(=O)C(=O)NCCc2sc(-c3ccc(Cl)cc3)nc2C)cc1	none (no result: DRD3 antagonist, MCF10A rerep, SW480 rerep)
COC(=O)CCCn1c(-c2ccc(C)cc2)c(C)n2c3c(=O)n(C)c(=O)n(C)c3nc12	KB-V1 MDR tox inconclusive (no result: DRD3 antagonist, MCF10A rerep, SW480 rerep)
O=C(NC1CCN(S(=O)(=O)c2ccccc2F)CC1)c1cccnc1	none
COc1ccc(CN2CCN(Cc3c[nH]c4ccccc34)CC2)c(OC)c1	DRD3 antagonist -74 (no result: MCF10A rerep, SW480 rerep)
Cc1ccc(-c2n[nH]c3c2C(c2ccccc2)N(c2ccc(C(=O)O)cc2)C3=O)cc1 (configuration not stated)	none
C[n+]1ccc(/C=C/c2ccc(Br)cc2)cc1	KB-3-1 tox inconclusive
CC1=CC(C)(C)N2C(=O)C(=Nc3ccc(O)cc3)c3cccc1c32	DRD3 antagonist inconclusive, KB-3-1 tox inconclusive, SW480 rerep inconclusive
COc1ccccc1/C=C/C=N\N1CCN(Cc2ccccc2Cl)CC1	KB-V1 MDR tox 16µM, MCF10A rerep inconclusive
Cc1cc(/C=N/n2cnnc2)c(C)n1-c1ccc(OCc2ccc(Cl)cc2Cl)cc1	KB-V1 MDR tox 5.2µM, MCF10A rerep 1.5µM, KB-3-1 tox 7.3µM
COc1cc(C2CC(=O)Nc3cc4c(cc32)OCO4)cc(OC)c1O (configuration not stated)	KB-3-1 tox inconclusive (no result: DRD3 antagonist, MCF10A rerep, SW480 rerep)
COC(=O)c1ccccc1NC(=O)CCCn1c(C)c2cnn(-c3ccccc3)c(=O)c2c1C	none (no result: DRD3 antagonist, MCF10A rerep, SW480 rerep)
COc1ccnc(N2CCN(c3ccc(Cl)cc3)CC2)c1C#N	none
COc1ccc(NC(=O)N(C2CCCCC2)C2CCN(C(C)C)CC2)c(OC)c1	KB-V1 MDR tox 15µM
O=C(CNC1CCCCC1)NN=C(c1ccccc1)c1ccccc1	KB-V1 MDR tox inconclusive
O=C(Nc1cccc(Cl)c1)OCCOCCOC(=O)Nc1cccc(Cl)c1	MCF10A rerep 20.6µM, KB-3-1 tox inconclusive
